# From PubChem BioAssay (Tox21)
# Inconclusive results are not listed. A call without a number means that no potency is given here. Activity calls are given as the source filed them. The call rests on the fitted dose curve; in most records, active means well fitted cell-killing curve with a large enough effect in the repeat runs; inconclusive means weak or mixed curves, or effect the other way; inactive means no such curve, though single readings can be large or run the other way.
# Test: qHTS assay to identify small molecule agonists of the RXR signaling pathway - cell viability counter screen (AID 1159529); further: nearly all actives have a fitted effect of over 50% in size
# Conditions: RXR-alpha-bla HEK293T viability, CellTiter-Glo, 16 h; series mostly up to 76.8 µM
# Excerpt: National Center for Advancing Translational Sciences [NCATS]
# NIH Chemical Genomics Center [NCGC]
# U.S. Environmental Protection Agency [EPA]
# National Institutes of Environmental Health Sciences [NIEHS]
# National Toxicology Program [NTP]
# U.S. Food and Drug Administration [FDA]
# The Retinoid X receptor (RXR), a nuclear hormone receptor expressed in liver, spleen, placenta, epidermis, central nervous system. These receptors are able to form homo and heterodimers with other nuclear receptors and due to this heterodimerizing ability, RXR functions as master regulators producing diverse physiological effects. Three subtypes of RXR exist; alpha, beta and gamma. Retinoid X receptor alpha (RXR-alpha) has potential roles in metabolic signaling pathways, skin alopecia, dermal cysts, cardiac development, insulin sensitization etc. Therefore screening environmental chemicals on RXR-alpha signaling can be used for the studies focused on such therapeutic applications. For quantification of RXR-alpha ligands signaling, GeneBLAzer RXR alpha-UAS-bla HEK 293T (Life Technologies, Carlsbad, CA) cells containing a beta-lactamase reporter-gene under control of Retinoid X receptor-alpha response element were used to screen Tox21 10K library. The cytotoxicity of the Tox21 compound library against the RXR-alpha HEK 293T cell line was tested in parallel by measuring cell viability using CellTiter-Glo assay (Promega Corporation, Madison, WI) in the same wells.
# Tox21 Assay Protocol Summary:
# RXR-alpha HEK 293T cells were dispensed at 2,000 cells/6 uL of assay medium containing 2% charcoal-stripped FBS using a Multidrop Combi (ThermoFisher Scientific, Waltham, MA) dispenser. The assay was performed in black wall/clear-bottom 1536-well plates (Greiner Bio-One North America Inc. Monroe, NC). Tetraoctyl ammonium bromide was used as a positive control in the cytotoxicity screen. After the assay plates were incubated at 37 C and 5% CO2 for 5 hr, 23 nL of compounds dissolved in DMSO, positive control or DMSO only were transferred to the assay plate by a Pintool station (Kalypsys, San Diego, CA). The assay plates were incubated at 37 C and 5% CO2 for 16 hr. One uL of LiveBLAzer B/G FRET substrate (Life Technologies) was added using a Flying Reagent Dispenser (FRD) (Aurora Discovery, San Diego, CA) and the plates were incubated at room temperature for 2 hr. Fluorescence intensity (405 nm excitation, 460/530 nm emission) was measured using an Envision plate reader (PerkinElmer, Shelton, CT). For cytotoxicity, 4 uL/well of CellTiter-Glo reagent was added into the assay plates using an FRD. After 30 min incubation at room temperature, the luminescence intensity was measured using a ViewLux plate reader (PerkinElmer).
# Potency means the concentration at half of the fitted maximal effect.
row,SMILES,Potency
1,Cc1c(Cn2ccnc2)c2ccccc2n1CCC(=O)O,inactive
2,CC1(C)[C@H]2CC[C@]1(C)[C@H](O)C2,inactive
3,Oc1ccc(C(O)CNCCCCCCNCC(O)c2ccc(O)c(O)c2)cc1O (stereo not given),inactive
4,OC(CCN1CCCCC1)(c1ccccc1)C1CCCCC1 (stereo not given),inactive
5,CC(=O)c1ccc2c(c1)[C@H](NC(=O)c1ccc(F)cc1)[C@@H](O)C(C)(C)O2,inactive
6,CCCc1ccccc1,inactive
7,CC(O)C1CCCCC1 (stereo not given),inactive
8,CC(=O)CC(=O)c1ccccc1,inactive
9,CCCCCCCCN(C)C,inactive
10,CC(=O)N(CC(=O)N(C)C)c1ccccc1,inactive
11,CCCCCC(CO)CCC (stereo not given),inactive
12,Cc1occc1S,inactive
13,CC/C(=C\C(=N/O)C(N)=O)C(C)[N+](=O)[O-] (stereo not given),inactive
14,OCCC1CCCCN1 (stereo not given),inactive
15,COc1cc(C(C)(C)C)c(O)c(C(C)(C)C)c1,inactive
16,CC(C)(C)c1cc(O)c(C(C)(C)C)cc1O,inactive
17,CC(C)NCC(O)COc1ccc(CC(N)=O)cc1 (stereo not given),inactive
18,CC(C)(C)C1CCCCC1O (stereo not given),inactive
19,CCOC(=O)CC(=O)c1cc(F)c(Cl)nc1Cl,inactive
20,C=C(C)C(=O)OCCOc1ccccc1,inactive

row,SMILES,Potency
1,Cn1c(NCCN(CCO)CCCc2ccc([N+](=O)[O-])cc2)cc(=O)n(C)c1=O,inactive
2,O=S1(=O)N=C(O)c2ccccc21,inactive
3,O=C(O)Cc1cc(I)c(Oc2ccc(O)c(I)c2)c(I)c1,inactive
4,Cc1cc(NC(=O)C(=O)O)cc(C)c1Oc1ccc(O)c2c1CCC2,inactive
5,CN1CCN(C2=Nc3cc(Cl)ccc3Nc3ccccc32)CC1,inactive
6,Cc1ncsc1CCO,inactive
7,CN(C(=O)CCCOc1ccc2[nH]c(=O)ccc2c1)C1CCCCC1,inactive
8,CC(C)CCCCCCOC(=O)c1ccc(C(=O)OCCCCCCC(C)C)c(C(=O)OCCCCCCC(C)C)c1,inactive
9,CCOc1nc2cccc(C(=O)O)c2n1Cc1ccc(-c2ccccc2-c2nn[nH]n2)cc1,inactive
10,Cc1ccc(C(=O)C(C)CN2CCCCC2)cc1 (stereo not given),inactive
11,Nc1nc(CC(=O)O)cs1,21.9 µM (active)
12,CC(C)(C)c1cc(CO)cc(C(C)(C)C)c1O,inactive
13,Cn1sccc1=O,inactive
14,CC(=O)Nc1ccc(/C=N/NC(N)=S)cc1,inactive
15,CCN(CC)CCc1nc(-c2ccccc2)no1,inactive
16,CC(C)=CCCC(C)CC=O (stereo not given),inactive
17,FC(F)(F)C(F)(F)C(F)(F)C(F)(F)C(F)(F)C(F)(F)CCI,inactive
18,CC(C)c1cccc(C(C)C)c1NC(=O)NS(=O)(=O)c1cc(C(C)(C)O)co1,inactive
19,Nc1cnn([C@@H]2O[C@H](CO)[C@@H](O)[C@H]2O)c(=O)n1,inactive
20,O=c1[nH]cnc2ccccc12,inactive
